Screens from PubChem BioAssay.
Rows were chosen to be rich in hits. Some 1.8% of all compounds tested hit in one or more screens of this group.
Six1-Eya2 inh – blocks human Six1 binding to Eya2; hit rate 0.56% among 360,000; Q15475+O00167; AlphaScreen GST-Six1/His-Eya2 binding, biochemical; active compounds read low; activity change, % (test concentration not listed)
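Compounds are tested against tagged Six1 and Eya2 proteins bridged by glutathione donor and nickel acceptor beads; after a one-hour incubation at 37 °C without light, AlphaScreen emission is recorded.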
Akt phos inh – inhibitors of Akt phosphorylation | Neuro2A IGF-stimulated pAkt S473 HTRF, 20 min; active compounds read low | activity change, % for hits at 50 µM | hit rate 0.32% among 360,000 | AID 651550; in the data active means activity change below about -80%; inconclusive means mostly about -51% to -80%
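Single-point screen (50 µM final compound) in Neuro2A cells stimulated 20 min with 6 nM IGF at 37 deg C. After lysis, Ser473-phosphorylated Akt read by HTRF (ex 330 nm, em 615/665 nm) as the 665/615 ratio.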
PI5P4Ka inh – blocks human PI5P4K alpha kinase activity. P48426. PI5P4Kalpha enzyme, ADP-Glo luminescence, 60 min; active compounds read low. max response, %. hit rate 1.2% among 330,000; active means max response of -50% or lower; inconclusive means between -30% and -50%; inactive means -30% or higher; further: value at the top dose of about 77 µM
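Reactions run in 0.038 M HEPES pH 7.4, 0.28 mM EGTA, 0.1% CHAPS and 5% DMSO, with PI5P4Kalpha, substrate, compound and 5 microM ATP final, one hour at room temperature. Readout is ADP-Glo luminescence.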
CtBP-E1A blk – CtBP/E1A binding inhibition. AID 651724. AlphaScreen GST-E1A/His-CtBP binding, 1536-well; active compounds read low. activity change, % (concentration not given with the values). hit rate 0.49% among 340,000
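GST-E1A and His-tagged CtBP (125 nM each as 5X stock) were preincubated with pin-transferred compound for 2 h at 37 °C in the dark, then glutathione donor and nickel acceptor beads were added for 1 h before AlphaScreen reading.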
PI4K2A block – PI4K2A (human) kinase inhibition. AID 1346378. hit rate 0.13% among 420,000. Q9BTU6. purified PI4K2A, ADP-Glo luminescence, 1 h; active compounds read low. activity change, negative = inhibition, % at 76.9 µM; in the data active means activity change below about -50%; inconclusive means mostly about -30% to -49%
Target sequence (Q9BTU6 whole entry, looked up): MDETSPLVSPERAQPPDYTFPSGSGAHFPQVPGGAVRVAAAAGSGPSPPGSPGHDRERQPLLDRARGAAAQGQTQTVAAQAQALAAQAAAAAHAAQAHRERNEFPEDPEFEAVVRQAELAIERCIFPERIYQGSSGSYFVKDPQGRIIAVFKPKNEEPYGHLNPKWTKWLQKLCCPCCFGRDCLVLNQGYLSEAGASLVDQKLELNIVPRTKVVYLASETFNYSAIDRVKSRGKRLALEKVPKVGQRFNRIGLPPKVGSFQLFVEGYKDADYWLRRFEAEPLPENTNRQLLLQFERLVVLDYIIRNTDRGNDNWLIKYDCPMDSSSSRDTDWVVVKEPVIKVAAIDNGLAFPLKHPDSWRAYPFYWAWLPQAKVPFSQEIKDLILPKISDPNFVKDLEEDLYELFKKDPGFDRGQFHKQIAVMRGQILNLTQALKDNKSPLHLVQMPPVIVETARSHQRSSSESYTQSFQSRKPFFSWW
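ADP-Glo luminescence measured ADP generated by PI4K2A enzyme (4 ug/mL before mixing) with 1.2 mM PI substrate (pre-mix) and 300 microM ATP (pre-mix). Tris pH7.5 buffer with MgCl2, Triton X-100; 1 h reaction at ambient temperature.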
Numbers stand for hits; - = inactive; ? = inconclusive; . = no result shown. Unless noted, no stated cut-off is given here; in the data, active means activity change below about -65%; inconclusive means mostly about -30% to -63%; inactive means weaker than that.

SMILES	Six1-Eya2 inh	Akt phos inh	PI5P4Ka inh	CtBP-E1A blk	PI4K2A block
CCN(CC)c1ccc(/C=N\N2CCN(Cc3ccc(C)cc3)CC2)cc1	-66	-	-	?	-
O=c1nc(/C=C/c2cc([N+](=O)[O-])ccc2Cl)cc(C(F)(F)F)[nH]1	-	-	-	-	-
COC(=O)c1cccc(NC(=O)c2cccc(OC)c2)c1	-	-	-	-	?
Nc1nc(-c2ccccn2)nc(N)c1Cc1ccccc1F	-74	-	-	-90	-
CCCNc1nc(N)nc(-c2cc(Cl)ccc2OC)n1	-	-102%	-	-	-
CCN(CC)c1ccc(N=Nc2nn(C)c(C)c2[N+](=O)[O-])cc1	-67	-	-	?	-
O=C(COC(=O)CCC(=O)c1ccc(F)cc1)NCc1ccc(Cl)cc1	-	-	-	-	-
O=C(C1=C(O)C(=O)N(Cc2ccco2)C1c1cccnc1)c1cc2ccccc2o1 (configuration not stated)	-	-82.1%	-	-	-
COc1cccc(N2CCN(c3c(C#N)c(C(F)(F)F)nn3C)CC2)c1	-	-	-	-	-
Cn1nc(C(F)(F)F)c(C#N)c1N1CCN(c2ccccc2F)CC1	-	-107%	-	-	-
CCN(Cc1ccccc1)c1ccccc1	-	-	-	-	-
O=C(O)CC(NC(=S)NCc1ccccc1)C(=O)O (configuration not stated)	-	-	-	-	-
Cc1cc(C)c2c(N)c(C(=O)Nc3ccccc3C(F)(F)F)sc2n1	.	.	.	.	-
COc1cccc(NC(=O)CN(C)C(=O)CCC(=O)c2cc(C)sc2C)c1	-	-	-	-77	-
COc1cc2c(cc1OC)C(=Cc1ccc(N(C)C)cc1)C=C2	-71	-	-	-78	-
NC(c1csc(Nc2cc(NCCCO)ncn2)n1)c1ccccc1Cl (configuration not stated)	-89	-	-	-89	-
CC(=O)c1sc(N/N=C\c2c(O)ccc3ccccc23)nc1C	-	-	-53	?	-
COc1cccc(/C=C/C(=O)OCC(=O)c2c[nH]c3ccccc23)c1	-	-	-	-78.5	-
COc1ccc(-c2nnc(SCC(=O)NCCc3ccccc3)o2)cc1	-	-124%	-	-	-
O=C(c1c(O)c2ccccc2oc1=O)C1CCC1	-	-	-	-	-
COc1ccc(N=Nc2ccc(N)nc2N)cc1	?	-	-	?	-
CC(=O)COC(=O)C1CCN(S(=O)(=O)c2cc([N+](=O)[O-])ccc2Cl)CC1	-	-	-52.8	-	-
COc1cccc(NC(=O)c2cc(-c3ccc(C)o3)nc3ccccc23)c1	-	-	?	-	-
O=C(NCc1ccccc1)c1nc(-c2cccs2)no1	-	-	-	-	-
Cc1nn(-c2ccccc2)c(Cl)c1C(=O)OC(C)C(=O)Nc1ccc2c(c1)OCO2 (configuration not stated)	-	-	-	-	-
SMILES	Six1-Eya2 inh	Akt phos inh	PI5P4Ka inh	CtBP-E1A blk	PI4K2A block
CCOC(=O)C1CCCN(CC(=O)N2CCCc3c2c(=O)oc2ccc(OCc4ccccc4)cc32)C1 (configuration not stated)	.	.	.	.	-
Cc1ccc(S(=O)(=O)Nc2ccc(O)c3ccccc23)c(C)c1	?	-	-	-	?
COC(=O)c1ccc(/C=C/C(=O)OCC(=O)Nc2sccc2C(N)=O)cc1	?	-	?	-69	-
Cc1cccc(NC(=O)COc2ccc3c(c2)CCC3)n1	-	-	-	-	-
COc1ccc(N2CCN(C(=O)CCc3c(C)nc4c(-c5ccccc5)c(C)nn4c3C)CC2)cc1	.	.	.	.	-
C/C(=N\NC(=O)CSc1nc(C)[nH]c1[N+](=O)[O-])c1ccc(F)cc1	-	-	-67	-	-
O=C(O)C1CC(=O)N(c2ccc(F)cc2)C1 (configuration not stated)	-	-	-	-	-
Nc1nc(-c2ccccn2)nc(N)c1Cc1c(F)cccc1Cl	-79	-	-	-92	-
O=C(/C=C/c1ccccc1)OCC(=O)c1c[nH]c2ccccc12	-	-	-	-	-
Cc1nn(-c2ccccc2)c(Cl)c1/C=C1\SC(=S)NC1=O	-	-	.	-	-
COc1cccc(/C=N/Nc2cc(-n3nc(C)cc3-c3ccccc3)ncn2)c1O	?	-	-	-	-
Oc1cc2ccccc2cc1-c1n[nH]c(=S)o1	-	-	-73	-	-
Fc1ccc(Oc2nc(-c3ccccn3)nc3ccccc23)cc1	-	-	-	-	-
CC(C)(C)NC(=O)C(c1ccccc1)n1c(=O)c(-c2ccco2)nc2ccccc21 (configuration not stated)	-	-	-54	-	-
CCOC(=O)N1CCN(C(=O)CCSCCc2ccncc2)CC1	-	-	-	-	-
CN1C(=O)c2cccc3c(S(=O)(=O)Nc4ccc(O)c(C(=O)O)c4)ccc1c23	-72	-	-	?	-
Oc1oc(-c2ccccc2)nc1C=Nc1ccccc1	-	-	.	-	-
COc1cc([N+](=O)[O-])cc(/C=N/NC(=O)Cn2cncn2)c1O	-90.4	-	-	.	-
Cc1ccc(S(=O)(=O)N(C)c2ccc(NS(C)(=O)=O)cc2)cc1	-	-120%	-	-	-
COc1ccc(-n2c(COc3cccc4ccccc34)nnc2SC(C)C(=O)O)cc1 (configuration not stated)	-	-	-97	-	-
Cc1cc(=O)oc2cc(NC(=S)NNC(=O)c3c(Cl)cnn3C)ccc12	?	-	-53	-	-
CCOC(=O)C(Sc1nnc2c3ccccc3n(CC)c2n1)C(=O)OCC	?	.	.	-72	-
CC1(C)CC[C@]2(C(=O)O)CC[C@]3(C)C(=CC[C@@H]4[C@@]5(C)CC[C@H](O[C@@H]6O[C@H](C(=O)O)[C@@H](O)[C@H](O[C@@H]7OC[C@H](O)[C@H](O)[C@H]7O)[C@H]6O)C(C)(C)[C@@H]5CC[C@]43C)[C@@H]2C1	-	-	-65	-	-
CCc1ccc(C2=NN(CCC(=O)NC(C)c3ccc4c(c3)OCCO4)C(=O)CC2)cc1 (configuration not stated)	-	-	-	-	-
O=C(CN1CC(=O)Oc2ccccc21)NCc1ccco1	-72	-	-	?	-
O=C(COC(=O)c1ccccc1SCC(=O)NC1CCS(=O)(=O)C1)NC1CCS(=O)(=O)C1 (configuration not stated)	-	-	-	-	-
Clc1ss/c(=N\c2ccccn2)c1Cl	-91.7	-	-	-86.3	-
C#CCNC(=O)C1=C[C@@H](c2ccc(C#C)cc2)C[C@@H](OCCCCO)O1	-	-	-56	-	-
Cc1cc(C)c2nc3sc(=Cc4ccc(-c5ccccc5C(=O)O)o4)c(=O)n3c2c1	-	-	?	-	-
CC(=O)OCC1OC(Sc2cccc3cccnc23)C(OC(C)=O)C(OC(C)=O)C1OC(C)=O (configuration not stated)	-85	-	-	-85	-
